Jurkat NFkB inh: inhibitors of induced NF-kB luciferase reporter, primary screen, TCR NF-kB activation inhibitor project, cell-based, luminescence, uHTS; AID 435003, 2010; 330,000 tested, 0.53% active; inhibition, % at 4 µM; Jurkat, PMA/ionomycin-induced NF-kB luciferase reporter; in the data active means inhibition above about 50%
Beta cell apopt: inhibitors of cytokine-induced beta cell apoptosis, primary screen, luminescence; AID 435005, 2010; 300,000 tested, 0.8% active; INS-1E cytokine-induced death, ATP luminescence, 48 h; percent of positive-control rescue, neutral wells zero; protection from apoptosis, % (concentration not given with the values);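 active means Every replicate reaches about 75%, or at least half do and their mean reaches it too, limit read from the data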;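 further: 0% = cytokine-treated negative control wells and 100% = positive control rescue; higher means more ATP so stronger rescue from cytokine killing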
697 NFkB inh: inhibitors of PMA/ionomycin-induced NF-kB reporter, 697 cells, primary screen, B-cell NF-kB inhibitor project, cell-based, luminescence, uHTS; 330,000 tested, 0.33% active; 697 B-cell NF-kB luciferase reporter, 16 h; inhibition, % at 4 µM; in the data active means inhibition above about 35%
Gli-Sufu antag: Gli-Sufu pathway antagonists, primary screen, luciferase luminescence, Sufu-KO-LIGHT cells, uHTS; Sufu-KO-LIGHT fibroblasts, Gli luciferase reporter luminescence; inhibition, % at 5 µM; 340,000 tested, 0.74% active; AID 588413, 2011;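 active means inhibition above about 55%, limit read from the data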;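 further: 0% = DMSO-treated cells and 100% = wells with medium but no cells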
Mdm2-MdmX inh: inhibitors of human Mdm2-MdmX association, primary screen, cell-based, luminescence, split luciferase, SaOS-2, uHTS; SaOS-2 split-luciferase Mdm2/MdmX complementation; AID 485346, 2010; inhibition, % at 8 µM; 330,000 tested, 3% active; Protein Mdm4 (Homo sapiens) + E3 ubiquitin-protein ligase Mdm2 (Homo sapiens), …;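 active means inhibition of at least 50% at 8 µM in the primary screen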
Gli-Sufu confirm: Gli-SUFU pathway antagonists, confirmation, single concentration, luciferase luminescence, Sufu-KO-LIGHT cells. 2,500 tested, 40% active. inhibition, % at 5 µM. shares compounds with Gli-Sufu antag. Gli luciferase reporter. AID 602428, 2012;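 active means mean inhibition at 5 µM reaching about 45%, limit read from the data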;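 further: plate controls were DMSO-treated cells for no effect and wells lacking cells for full effect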
SufuKO cytotox: cytotoxicity in Sufu-KO-LIGHT cells, confirmation, cytotoxicity control for Gli-SUFU antagonist project, cell-based, ATP luminescence, single concentration; 2,500 tested, 32% active; AID 651994, 2013; shares compounds with Gli-Sufu antag; cytotoxicity, % at 5 µM;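 active means mean cytotoxicity at 5 µM above about 25%, limit read from the data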;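 further: cells exposed to compound overnight for roughly 16 to 18 hours; plate controls were DMSO wells with cells for no effect and medium without cells for full effect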
Wnt3a counter: Wnt3a reporter signal inhibition, confirmation, counter-screen for Gli-SUFU antagonist project, Wnt-LIGHT cells, luminescence, single concentration; shares compounds with Gli-Sufu antag; Wnt3a-driven luciferase reporter; inhibition, % at 6.25 µM; 2,500 tested, 20% active; AID 651995, 2013;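 active means mean inhibition above about 25%, limit read from the data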
* hit, by the source's call; · = not tested or not shown. Only some compounds are listed: those with a hit (about 4% of all), similar ones and a draw of the others.

SMILES	Jurkat NFkB inh	Beta cell apopt	697 NFkB inh	Gli-Sufu antag	Mdm2-MdmX inh	Gli-Sufu confirm	SufuKO cytotox	Wnt3a counter
Cn1ncc(Cl)c1C(=O)N1CCN(C23CC4CC(CC(C4)C2)C3)CC1	-11.4	-4.8	-27.2	98.6*	-12.1	25.5	4.5	-13.5
CC(=O)Nc1ccc(S(=O)(=O)N2C3CCCC2CC(NC(=O)C2CCCCC2)C3)cc1 (centres undefined)	-4.0	4.3	-20.1	94.8*	25.8	14.6	4.2	-37.8
Cc1ccc(-c2csc(NC(=O)C3=NN(C4CCS(=O)(=O)C4)C(=O)CC3)n2)cc1 (centres undefined)	8.8	1.7	-3.9	-2.7	16.4	·	·	·
C=CC[C@H](CC(=O)N(CCO)Cc1ccccc1)C(=O)N[C@@H](C)COC(=O)[C@@H](CC=C)Cc1ccc(F)cc1	17.0	-15.2	-0.2	-16.9	-7.3	·	·	·
CC(=O)N1CC=CC1(CC(C)C)C(=O)NCCc1c[nH]c2ccccc12 (centres undefined)	-6.0	3.4	-20.4	95.0*	-6.9	26.4	-4.0	-22.0
COc1ccccc1NS(=O)(=O)c1cc(NC(=O)c2cccc(S(=O)(=O)N(C)C)c2)ccc1N1CCOCC1	-2.9	·	-19.4	5.6	25.1	·	·	·
Cc1cc(C(=O)Nc2c(C)nn(Cc3c(Cl)cccc3Cl)c2C)no1	-28.6	-6.8	-97.6	-5.9	24.4	·	·	·
Cc1cc(C)c2c(n1)sc1c(N3CCCCC3)ncnc12	3.1	7.8	-14.8	-13.7	4.8	·	·	·
C[C@H](NC(=O)[C@@H]1CCC(=O)N1Cc1ccco1)c1ccccc1	8.8	-4.2	9.7	67.8*	-1.4	11.5	-8.9	-3.1
CC(C)(C)n1cnc2cc(NC(=O)c3ccccc3)ccc21	-13.8	3.5	-9.4	-41.9	-58.5	·	·	·
C#CCNC(=O)C1=C[C@@H](c2ccc(C#C)cc2)C[C@@H](OCc2ccc(CO)cc2)O1	13.3	-2.4	2.5	-3.4	8.3	·	·	·
CCOc1cccc(C(=O)Nc2ccccc2C(=O)N2CCN(C)CC2)c1	-11.2	-1.7	-6.1	-3.6	15.6	·	·	·
COc1cc(/C=N/N(c2ccccc2)c2ccccc2)ccc1O	1.7	2.5	-1.9	-13.4	5.7	·	·	·
CCCc1nc(SCC(=O)Nc2nnc(CC)s2)c2c(=O)n(C)c(=O)n(C)c2n1	16.2	18.8	-39.4	66.4*	45.9	50.2*	23.0	5.7
COc1ccc(-c2nc(CCl)cs2)cc1	-27.9	-6.0	-43.7	-15.6	-17.2	·	·	·
COc1cccc(CN2CC(C(=O)NCCOc3ccccc3F)CCC2=O)c1 (centres undefined)	0.1	1.0	-9.6	59.5*	-0.2	35.8	15.4	-39.0
COC(=O)c1sc2nc(CSc3ccc(Br)cc3)[nH]c(=O)c2c1C	0.9	-12.2	20.3	1.1	6.0	·	·	·
COc1ccccc1Nc1nc(-c2c(C)nc3ncccn23)cs1	·	·	·	55.0*	·	67.5*	59.2*	27.6*
CC(=O)C1C=CC(C)(C(=O)O)C2C=C(C)C(=O)C(C)(O)C12 (centres undefined)	·	·	·	9.8	·	·	·	·
CC(=O)Nc1nc2ccccc2n1CCOc1ccccc1	-11.2	6.9	-37.7	2.8	25.0	·	·	·
O=C(Nc1ccc2oc(-c3ccccc3F)nc2c1)c1ccc2c(c1)OCCO2	1.3	4.6	-61.6	54.4	29.0	11.8	11.8	-54.3
CN(Cc1nc2ccccc2c(=O)[nH]1)Cc1nc2ccsc2c(=O)[nH]1	-3.3	-5.7	7.7	62.5*	17.8	30.8	11.8	39.1*
COc1ccc(CCNC(=O)C2CCCN(S(=O)(=O)c3ccc(F)cc3)C2)cc1OC (centres undefined)	10.2	-4.7	12.9	-8.0	-24.0	·	·	·
CCCc1cc(=O)[nH]c(SCC(=O)NC2CC2)n1	3.3	-4.0	7.6	52.0	6.3	10.2	-2.7	-3.0

Assay outcomes as filed in PubChem BioAssay.
